Assay results taken from PubChem BioAssay (NCI).
Compounds without any hit were thinned out: in the full panel of roughly 83,000, 20% have a hit.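 Testing used 96-well plates and a 48-hour single-concentration exposure. Example: -40 means 40% of the starting cells died.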 Unmarked numbers belong to inactive results. Active and inactive are the calls of the source. How the source made its calls: active means growth percent below 10; inactive means the rest.

Key:
Assay in all cases: NCI-60 one-dose screen, 48 h (100 = growth as untreated, 0 = no growth, -100 = all killed)
Conditions in all cases: 10 µM
OVCAR-8 ovarian = test system: OVCAR-8 ovarian
OVCAR-5 ovarian = test system: OVCAR-5 ovarian
OVCAR-4 ovarian = test system: OVCAR-4 ovarian
SK-OV-3 ovarian = test system: SK-OV-3 ovarian
OVCAR-3 ovarian = test system: OVCAR-3 ovarian
HS 578T breast = test system: HS 578T breast
NCI/ADR-RES ovarian = test system: NCI/ADR-RES ovarian
T-47D breast = test system: T-47D breast
BT-549 breast = test system: BT-549 breast
SW-620 colon = test system: SW-620 colon
MCF7 breast = test system: MCF7 breast
HCT-116 colon = test system: HCT-116 colon
HCC-2998 colon = test system: HCC-2998 colon
KM12 colon = test system: KM12 colon
RPMI-8226 leukemia = test system: RPMI-8226 leukemia
MDA-MB-435 melanoma = test system: MDA-MB-435 melanoma
IGROV1 ovarian = test system: IGROV1 ovarian

SMILES	growth (OVCAR-8 ovarian) [%]	growth (OVCAR-5 ovarian)	growth (OVCAR-4 ovarian)	growth (SK-OV-3 ovarian) [%]	growth (OVCAR-3 ovarian)	growth (HS 578T breast) [%]	growth (NCI/ADR-RES ovarian)	growth (T-47D breast)	growth (BT-549 breast) [%]	growth (SW-620 colon)	growth (MCF7 breast)	growth (HCT-116 colon)	growth (HCC-2998 colon) [%]	growth (KM12 colon)	growth (RPMI-8226 leukemia)	growth (MDA-MB-435 melanoma)	growth (IGROV1 ovarian) [%]
Cc1nn(-c2ccccc2)c2nc(Cl)c(C=O)c(-c3ccccc3)c12	99.9	99.8%	102%	116	106%	112	82.8%	83.5%	86	72.1%	90.6%	4.57% (active)	77.5	78.3%	–	–	–
O=C(O)Cc1ccc(O)c(O)c1	104	96.2%	109%	99.3	108%	90	111%	83.2%	88.3	103%	91%	105%	92.2	98.6%	92.4%	103%	–
Nc1cc(-c2ccc(Cl)cc2)nn1-c1nc2ccccc2nc1Cc1ccccc1	91.2	95%	–	96.7	–	–	87.5%	85.5%	90.5	–	85.3%	72.8%	94.8	–	–	86.8%	94.9
COc1ccc2c(c1)C(CC(=O)NN)CCC2 (stereo not drawn)	99.1	100%	110%	115	112%	102	108%	105%	103	106%	95.6%	104%	–	105%	113%	103%	–
Nc1nc(N)c(N)c(Nc2ccc(CCO)cc2)n1	105	111%	112%	–	107%	100	103%	102%	99.9	94%	105%	104%	106	101%	95.3%	104%	–
CCOC(=O)c1cocc1C(=O)O	105	105%	100%	106	103%	100	107%	104%	108	103%	101%	103%	103	104%	114%	106%	113
CCN1C(=O)CC(SC2CC(=O)N(CC)C2=O)C1=O (stereo not drawn)	109	106%	102%	–	107%	101	98.7%	102%	101	108%	103%	104%	97.6	104%	–	104%	107
O=c1c(Br)ccc(Br)cc1Br	–	4.49% (active)	-92.8% (active)	112	-94.8% (active)	43.4	-15.3% (active)	-44.1% (active)	98.4	-46.5% (active)	-22.6% (active)	-88.1% (active)	–	-47% (active)	-51.2% (active)	-40.1% (active)	–
O=C1c2ccccc2C(=O)N1CCCCNc1ccccc1	101	101%	107%	113	91%	103	–	124%	61.7	105%	111%	97.5%	108	67%	30.5%	118%	141
Cc1ccc(C2NC(=S)N3C(c4ccc(C)cc4)NC(=S)N23)cc1 (stereo not drawn)	35.7	81.6%	117%	49	-20% (active)	26.4	19%	47.3%	–	29.2%	10.5%	1.28% (active)	47	8.36% (active)	6.55% (active)	-35% (active)	–
O=C1OC(C(Cl)(Cl)Cl)OC1C(Cl)(Cl)Cl (stereo not drawn)	104	105%	113%	–	109%	117	108%	122%	109	125%	114%	105%	111	101%	104%	94.7%	–
C=C1CCC2(C#N)[C@H]3[C@H](CC[C@@H]2C)[C@@H](C)C[C@@H](CC(C)(C)NC(=O)CN2CCC2=O)[C@H]13 (stereo partly drawn)	54.8	63.5%	62.4%	89.7	65.6%	74.3	59.2%	12.5%	55.3	–	35.2%	39%	41.1	42.7%	-11.3% (active)	57.9%	28.7
CCCCN1C(=O)CC(SC2CC(=O)N(CCCC)C2=O)C1=O (stereo not drawn)	108	108%	109%	111	106%	103	111%	106%	104	110%	102%	105%	–	107%	100%	108%	–
O=C(N/N=C/c1cc([N+](=O)[O-])ccc1O)c1cccc2ccccc12	22.8	47.2%	20.2%	41	27.2%	64.1	10.6%	28.3%	45.2	47.7%	16.5%	18.4%	52.4	56.1%	21.5%	57.1%	39.8
Fc1ccc(C(c2ccc(F)cc2)C(Cl)Cl)cc1	101	105%	105%	106	105%	–	107%	110%	95.5	–	98%	96.8%	–	–	97.3%	107%	–
Cc1cc(Br)nnc1Br	115	105%	113%	101	112%	110	–	90.1%	96.8	109%	103%	106%	108	96.6%	122%	114%	–
